Assay results reported in PubChem BioAssay AID1159580 (chemical genetic matrix, 2015).
Screen size: about 5,500 compounds; about 2,000 (36%) were called active. Another 18% or so got no clear call; they are omitted. Cut-off read from the data, not from the text of the source: active = normalized growth mostly below about 0.91 (no sharp cut-off); inconclusive = no clear call, values can overlap the other calls; inactive = mostly above about 0.92. The list shows a part of the results.

Assay: chemical genetic growth profiling, strain panel (AID 1159580);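 note: tested at 20 µM; growth read once vehicle control cultures reached saturation at 30 °C; 1 = growth at the plate median or of vehicle wells; lower values mean less growth of the strain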
Conditions: S. cerevisiae deletion strains, growth OD

Measured: normalized growth

CCN1CCC[C@H]1CNC(=O)c1c(O)c(Cl)cc(Cl)c1OC
inactive: locus YAL040C, strain CLN3, hits give low values 1.01 | locus YCL061C, strain MRC1 (second series), hits give low values 1 | locus YDR363W, strain ESC2, hits give low values 1.03 | locus YER002W, strain NOP16, hits give low values 0.998 | locus YGR229C, strain SMI1, hits give low values 1.02 | locus YMR263W, strain SAP30, hits give low values 1.01 | locus YMR307W, strain GAS1, hits give low values 1 | locus YNL128W, strain TEP1, hits give low values 1.03 | locus YNL175C, strain NOP13, hits give low values 1.01 | locus YNL197C, strain WHI3, hits give low values 1.01 | locus YNL224C, strain SQS1, hits give low values 1.03 | locus YNL322C, strain KRE1, hits give low values 1.02 | locus YOR083W, strain WHI5 (second series), hits give low values 1.02 | locus YPL241C, strain CIN2, hits give low values 0.996
